Screening data (PubChem BioAssay)
Cycloheximide cs: Cycloheximide Counterscreen for Small Molecule Inhibitors of Shiga Toxin. cell reporter, cycloheximide protein synthesis inhibition counterscreen. max response, %. 300,000 compounds, 12% hits. AID 2314, 2010; in the data active = max response mostly above about 13%, no sharp cut-off; inactive = mostly below about 14%; also: read at 38.3 µM for the half of the compounds with a filed dose
Lassa entry inh: qHTS for Inhibitors of binding or entry into cells for Lassa Virus; Lassa virus pseudotype entry inhibition, cell reporter; Potency, µM (titrated, usually from 37.9 µM), most hits filed as inhibitors; 300,000 compounds, 1.2% hits; AID 540256, 2011; calls by dose curve; tested in HEK293 cells; also: nearly all actives have a fitted effect of over 50% in size
Shiga toxin inh: A qHTS for Small Molecule Inhibitors of Shiga Toxin; inhibition, % at 38.7 µM; 290,000 compounds, 9.2% hits; Vero cells, Shiga toxin protein synthesis inhibition reporter; in the data active = inhibition mostly above about 28%, no sharp cut-off; inactive = mostly below about 43%
Marburg entry inh: qHTS for inhibitors of binding or entry into cells for Marburg Virus | Potency, µM (highest dose often 37.8 µM), usual class: inhibitors | Marburg virus pseudotyped entry inhibition, cell reporter | 300,000 compounds, 1.8% hits; calls by dose curve; tested in HEK293 cells
AMA1 RON2 block: qHTS for Inhibitors of AMA1-RON; Towards Development of Antimalarial Drug Lead: Primary Screen; Potency, µM (titrated, usually from 58.2 µM), most hits filed as inhibitors; 360,000 compounds, 0.2% hits; AlphaScreen AMA1-biotinylated RON2 peptide binding; active = well fitted inhibition curve with a large enough effect; inconclusive = small, poorly fitted or top-dose-only effect; inactive = no such curve, though single readings can be large or run the other way; also: nearly all actives have a fitted effect of over 45% in size
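AMA1 (3D7) with his tag at 25 nM final met compounds first, then biotinylated RON2 peptide at 25 nM; detection used donor plus acceptor beads, 10 µg/mL apiece, read by AlphaScreen after 30 min at room temperature.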
Each line names hits and unclear results; the compound was inactive in the other large screens. Many of the other results were omitted from the sample, so hits are more common in it than they were.

CCN(CC)c1ccc(/C=N/N=C(c2ccccc2)c2ccccc2)c(O)c1	Lassa entry inh 10µM, Marburg entry inh inconclusive, AMA1 RON2 block inconclusive
O=C(NCCCn1ccnc1)Nc1ccc(Cl)c(Cl)c1	AMA1 RON2 block inconclusive
Cc1ccc(CNCC(=O)Nc2ccc(C)cc2Br)cc1	none
CC(C)n1cc(CN2CCN(CCc3ccccc3)C(CCO)C2)cn1 (stereo not given)	Marburg entry inh inconclusive
CN(CC(=O)Nc1c(Cl)cccc1Cl)C(=O)c1ccccc1-c1nc2ccccc2s1	none (no result: Cycloheximide cs, Shiga toxin inh)
CCNS(=O)(=O)c1ccc(NC(=O)c2cccnc2)cc1	none
Cc1cc(-c2ccc(C(C)C)c(S(=O)(=O)NCc3ccco3)c2)on1	Cycloheximide cs 30, Shiga toxin inh 34 (no result: Lassa entry inh, Marburg entry inh)
COc1ccc(NC(=O)/C=C/c2cccc(Br)c2)cn1	Cycloheximide cs 27, Lassa entry inh inconclusive, Shiga toxin inh 55, Marburg entry inh inconclusive
CC(=O)c1[nH]c(C)c(C(=O)NCCc2ccc(C)cc2)c1C	none (no result: Cycloheximide cs, Shiga toxin inh, Marburg entry inh, AMA1 RON2 block)
O=C(NCC1CCCO1)c1ccc2nc(N3CCCCC3)sc2c1 (stereo not given)	Cycloheximide cs 51, Shiga toxin inh 88
CCCCN1C(=O)C(CC(=O)NC2CCCC2)CC(C(=O)N(C(C)C)C(C)C)=C1C (stereo not given)	none (no result: Cycloheximide cs, Lassa entry inh, Shiga toxin inh, Marburg entry inh)
Cc1ccc(Cn2cccc(NC(=O)c3ccco3)c2=O)cc1	Cycloheximide cs 36.9, Lassa entry inh inconclusive, Shiga toxin inh 91.9
COc1ccc(CCC(=O)Nc2nccs2)cc1OC	none
COc1ccc(OCc2cc(C(=O)N3CCCC(O)C3)no2)c2ccccc12 (stereo not given)	Cycloheximide cs 55, Shiga toxin inh 122
COc1cc(OC)cc(C(=O)NC(=S)NNC(=O)[C@H]2C[C@@H]2c2ccccc2)c1	Lassa entry inh 3.16µM
CCOc1ccc(NC(=O)Nc2ccc3snnc3c2)cc1	none (no result: Cycloheximide cs, Shiga toxin inh, AMA1 RON2 block)
Fc1ccc(OCCOCCN2CCCC2)cc1	Marburg entry inh inconclusive (no result: Cycloheximide cs, Shiga toxin inh)
COc1ccc2c(c1)CC(C(=O)NCCc1ccc(S(N)(=O)=O)cc1)CO2 (stereo not given)	none (no result: Cycloheximide cs, Shiga toxin inh, Marburg entry inh, AMA1 RON2 block)
CCN(CC)Cc1c(O)ccc2cc(-c3nc4ccccc4n3C)c(=O)oc12	Cycloheximide cs 11
Cc1ccccc1OCC(=O)Nc1ccc2c(c1)Cc1ccccc1-2	none
CSc1ncc(Cl)c(C(=O)Nc2ccc(C)c(C)c2)n1	none (no result: Lassa entry inh, Marburg entry inh)
CC1CCc2onc(C(=O)N3CCN(c4ccc(Cl)cc4)CC3)c2C1 (stereo not given)	none (no result: Cycloheximide cs, Shiga toxin inh, Marburg entry inh, AMA1 RON2 block)
CNc1ccc(-c2ccccc2CO)cn1	none (no result: Cycloheximide cs, Lassa entry inh, Shiga toxin inh, Marburg entry inh)
C=CCOc1ccc(CNc2nccs2)cc1OC	Cycloheximide cs 26.2, Shiga toxin inh 22.4
Cc1cc(NC(=O)CCC(=O)N(Cc2cccs2)C(C(=O)NC2CCCC2)c2ccccc2)no1 (stereo not given)	Marburg entry inh 11µM
CC(C)C(=O)Nc1ccc(NC(=O)c2cccc(F)c2)cn1	Cycloheximide cs 22, Shiga toxin inh 76
COC(=O)c1ccc(C(=O)OC)c(NC2=NS(=O)(=O)c3ccccc32)c1	none
Nc1nc(Nc2cccc(Cl)c2)nc(NCc2ccco2)c1[N+](=O)[O-]	Cycloheximide cs 34, Lassa entry inh inconclusive, Marburg entry inh 5.6µM
CCN(CC)c1ccc(/C=N/NC(=S)NCc2ccccc2)c(O)c1	Lassa entry inh inconclusive, Marburg entry inh inconclusive
CCN1CCC2(CCN(C(=O)c3cc(COc4cc(C)ccc4C)on3)C2)C1 (stereo not given)	none (no result: Lassa entry inh, Marburg entry inh)
CCN(CC)c1ccc2cc(C(C)=O)c(=O)oc2c1	Lassa entry inh inconclusive, Shiga toxin inh 80
CCCCC(=O)OCc1nc2ccccc2s1	Cycloheximide cs 27.9
COC(=O)c1cc(NC(=O)C2COc3ccccc3O2)ccc1Cl (stereo not given)	Cycloheximide cs 21, Shiga toxin inh 53, Marburg entry inh inconclusive
CCOc1ccc2oc(C(=O)NC3CCN(Cc4ccccc4)CC3)c(C)c2c1	Lassa entry inh 11µM, Marburg entry inh inconclusive
COc1ccc(C2CC(c3ccc4ccccc4c3)=NN2C(=O)CN2CCC(C(N)=O)CC2)cc1 (stereo not given)	Cycloheximide cs 57, Shiga toxin inh 79
O=C(NCc1ccc(F)cc1)c1noc2c1CCCCC2	Cycloheximide cs 21, Marburg entry inh inconclusive
COc1ccc(NC(=O)CCCc2nc(-c3ccco3)no2)c(OC)c1	none (no result: Cycloheximide cs, Shiga toxin inh, AMA1 RON2 block)
CN1CCN(C(=O)c2ccccc2-c2nc(-c3ccccc3)no2)CC1	Cycloheximide cs 22
Cc1ccccc1N1CC(O)(c2ccccc2)[N+]2=C1SCC2 (stereo not given)	Marburg entry inh inconclusive
Cc1ccccc1N(C(=O)Cn1nnc(-c2cccs2)n1)C(C(=O)NCCC(C)C)c1ccco1 (stereo not given)	Lassa entry inh inconclusive, Marburg entry inh inconclusive
COc1cccc(-c2nnc3sc(-c4cccs4)nn23)c1	none
CC1(CCc2ccccc2)NC(=O)N(CC(=O)O)C1=O (stereo not given)	none (no result: Lassa entry inh, Marburg entry inh)
Cc1ccc(NC(=O)N/C=C/c2ccccc2)cc1	Cycloheximide cs 24, Shiga toxin inh 42
CCOc1ccc(NC(=O)Cn2nnc(C(=O)OC)c2C(=O)OC)cc1	none (no result: Cycloheximide cs, Shiga toxin inh, AMA1 RON2 block)
COc1ccccc1NC(=O)c1c(C)nn(-c2ccccc2)c1Cl	Cycloheximide cs 14.2 (no result: Lassa entry inh, Marburg entry inh)
O=C1[C@@H]2[C@@H]3C[C@@H]([C@H]4ON=C(c5ccc(Cl)cc5Cl)[C@@H]34)[C@@H]2C(=O)N1C1CCCCC1	Cycloheximide cs 31, Lassa entry inh inconclusive, Marburg entry inh inconclusive
CCc1ccc(NC(=O)CSc2n[nH]c(C)c2[N+](=O)[O-])cc1	none
O=C1NC(c2ccccc2)(C(F)(F)F)C(=O)N1Cc1cccnc1 (stereo not given)	Cycloheximide cs 47, Shiga toxin inh 96, Marburg entry inh inconclusive
Cc1ccc(NC(=O)c2ccc3oc(=O)c(S(=O)(=O)c4ccccc4)cc3c2)cc1C	none (no result: Cycloheximide cs, Shiga toxin inh, AMA1 RON2 block)
O=C(Nc1ccc(S(=O)(=O)Nc2ncccn2)cc1)c1cccnc1	Cycloheximide cs 59, Shiga toxin inh 114, Marburg entry inh inconclusive
O=C(Cc1ccccc1)Nc1ccc(NC(=O)c2ccccc2)nc1	Cycloheximide cs 38, Shiga toxin inh 174, Marburg entry inh inconclusive
